Assay results published in the supplement of paper PMC10981050.
Where “and” joins values, the source holds several entries; their conditions need not be identical. Equal values may be shown once. Where a name gives a salt, the structure may show the parent alone.

What was measured:
Test in all cases: cell viability relative to vehicle control; higher = less cytotoxic
Settings in all cases: 10 µM
[1] = test system: K562
Method in brief: (§1)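 Each screen used CRISPR-edited mutant and wild-type clones from four leukaemia lines. Compounds were acoustically dispensed at a single 10 µM dose, and CellTiter-Glo luminescence was read after 48 h with the supernatant first removed. Viability was analysed in Genedata Screener and given as percent of the on-plate vehicle control.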

[2] = test system: MARIMO
Method in brief: as §1

[3] = test system: MOLM14
Method in brief: as §1

[4] = test system: OCI-AML2
Method in brief: as §1

SMILES	cell viability ([1]; SRSF2 genotype: SRSF2 P95H/wt)	cell viability ([1]; SRSF2 genotype: SRSF2 wt/wt)	cell viability ([2]; SRSF2 genotype: SRSF2 P95H/wt)	cell viability ([2]; SRSF2 genotype: SRSF2 wt/wt)	cell viability ([3]; SRSF2 genotype: SRSF2 P95H/wt)	cell viability ([3]; SRSF2 genotype: SRSF2 wt/wt)	cell viability ([4]; SRSF2 genotype: P95H/wt)	cell viability ([4]; SRSF2 genotype: wt/wt)
CCCCC(=O)O[C@H]1CC[C@H]2[C@@H]3CCc4cc(O)ccc4[C@H]3CC[C@]12C [Estradiol valerate]	84.7% and 95.4%	94.2%	84.7%	69.3%	69.9%	69.2%	45%	30.4%
NS(=O)(=O)Cc1noc2ccccc12 [Zonisamide]	90.4% and 88.2%	89.5%	85%	98%	91.8%	90.3%	84.7%	95.2%
CCOC(=O)c1cc2ccccc2oc1=O [Ethyl Coumarin-3-carboxylate]	96.8% and 96.2%	92.9%	94.3%	97.2%	88.7%	98%	95%	96.8%
CN(C)Cc1cccc(N=C(c2ccccc2)c2c(O)[nH]c3cc(C(N)=O)ccc23)c1	80.6% and 81.5%	78.9%	72.2%	83.8%	11%	15.9%	23.9%	31.1%
C#Cc1cccc(Nc2ncnc3cc(OCCOC)c(OCCO)cc23)c1 [OSI-420 (Desmethyl Erlotinib)]	43.5% and 54.3%	44.4%	53.9%	49.5%	32.1%	29.9%	30.6%	37.5%
CC(=O)N1C[C@H](O)C[C@H]1C(=O)O [Oxaceprol]	101% and 93.4%	99.3%	104%	109%	96.1%	102%	94.3%	106%
CCC(=O)NCC[C@@H]1CCc2ccc3c(c21)CCO3 [Ramelteon]	105% and 104%	97.6%	91.7%	101%	107%	98.8%	93.7%	99.4%
COc1cc2ncnc(Nc3cccc(Cl)c3F)c2cc1OC(=O)N1CCN(C)C[C@H]1C	84.8% and 93.4%	101%	104%	106%	77.9%	87.3%	89.8%	75.7%
C=CCc1cc(OC)c(OC)c(OC)c1 [Elemicin]	106% and 105%	113%	111%	104%	105%	109%	109%	123%
C=C1C2CCC3C2C(C)(C)CCCC13C (single isomer, unassigned; (+)) [(+)-Longifolene]	105% and 104%	110%	96.6%	107%	103%	106%	103%	115%
CCCCCCCCCCCCCCCC(=O)OCC(O)C1OC(=O)C(O)=C1O [L-Ascorbyl 6-palmitate]	103% and 102%	98.7%	107%	121%	106%	109%	103%	106%
CC(C)n1c(=O)n(C)c2cnc3cc(F)c(-c4ccc(OCCCN5CCCCC5)nc4)cc3c21	71.3% and 72.9%	75.9%	60%	61%	30.9%	32%	32.7%	37%
C[Si](C)(C)CCOCn1ccc2c(-c3cn[nH]c3)ncnc21	98.4% and 99.6%	109%	98.6%	106%	95.9%	106%	100%	99%
CCCNC[C@]1(O)[C@H](C)O[C@@H](O[C@H]2[C@H](C)[C@@H](O[C@@H]3O[C@H](C)C[C@H](N(C)C)[C@H]3O)[C@](C)(O)C[C@@H](C)CN[C@H](C)[C@@H](O)[C@](C)(O)[C@@H](CC)OC(=O)[C@@H]2C)C[C@@]1(C)OC [Tulathromycin A]	101% and 105%	104%	101%	107%	100%	106%	99.9%	99%
NC(=O)N/N=C/c1ccc([N+](=O)[O-])o1 [Nitrofurazone (Nitrofural)]	98.5% and 94.8%	96.7%	104%	100%	96.8%	99.5%	102%	103%
O=C(N[C@@H](c1ccccc1)[C@@H](O)C(=O)O)c1ccccc1 [N-Benzoyl-(2R,3S)-3-phenylisoserine]	108% and 99.9%	103%	100%	98.4%	103%	102%	101%	104%
CO/N=C(\C(=O)N[C@@H]1C(=O)N2C(C(=O)O)=C(CSc3nc(C)c(CC(=O)O)s3)CS[C@H]12)c1csc(N)n1 [Cefodizime Sodium]	96% and 90.5%	103%	100%	112%	97.1%	104%	99.6%	107%
COc1ccc(-c2cc(=O)c3c(O)cc(O)cc3o2)cc1O [Diosmetin (Luteolin 4-methyl ether)]	86.7% and 96.9%	83.9%	105%	121%	50.9%	53.6%	81%	74.6%
COc1cc(C(=O)N(CCCc2ccccc2)Cc2ccc(CC(=O)O)cc2)cc(OC)c1C	95.6% and 98%	99.5%	105%	109%	101%	99.4%	101%	100%
COc1cccc2c1C(=O)c1c(O)c3c(c(O)c1C2=O)C[C@@](O)(C(=O)CO)C[C@@H]3O[C@H]1C[C@H](N)[C@@H](O)[C@H](C)O1 [Epirubicin Hydrochloride]	4.6% and 11.6%	7.29%	4.26%	2.14%	1.38%	0.76%	1.59%	11.3%
OCc1ccc(O)cc1 [4-Hydroxybenzyl alcohol]	108% and 106%	111%	98%	112%	108%	109%	111%	95.3%

SMILES	cell viability ([1]; SRSF2 genotype: SRSF2 P95H/wt)	cell viability ([1]; SRSF2 genotype: SRSF2 wt/wt)	cell viability ([2]; SRSF2 genotype: SRSF2 P95H/wt)	cell viability ([2]; SRSF2 genotype: SRSF2 wt/wt)	cell viability ([3]; SRSF2 genotype: SRSF2 P95H/wt)	cell viability ([3]; SRSF2 genotype: SRSF2 wt/wt)	cell viability ([4]; SRSF2 genotype: P95H/wt)	cell viability ([4]; SRSF2 genotype: wt/wt)
CO[C@H]1/C=C/O[C@@]2(C)Oc3c(C)c(O)c4c(O)c(c5c(nc6cc(C)ccn65)c4c3C2=O)NC(=O)/C(C)=C\C=C\[C@H](C)[C@H](O)[C@@H](C)[C@@H](O)[C@@H](C)[C@H](OC(C)=O)[C@@H]1C [Rifaximin (Xifaxan)]	97.9% and 106%	98.1%	103%	107%	105%	101%	111%	98.7%
O=C(NNc1nc2cc(F)ccc2n2cccc12)c1cnccn1	24.8% and 29.5%	12.5%	12.6%	15.3%	4.38%	1.25%	12.4%	10.5%
CCN(C(=O)c1c(O)c2c(Cl)cccc2n(C)c1=O)c1ccccc1	98.8% and 96.5%	96.4%	92.4%	99.1%	84.1%	93.4%	87.9%	99.8%
Nc1ncc(-c2ccnc(Nc3ccncc3)n2)c(CC2CC2)n1	69% and 73.7%	74.2%	69.8%	66.9%	44.8%	43.8%	43.3%	45.2%
OC(CC1c2ccccc2-c2cncn21)C1CCCCC1 (stereo not drawn)	85.4% and 94.1%	97.5%	80%	93.1%	90.6%	93.5%	89.8%	99.7%
CC(C)CCCC(C)C1CCC2C3=CC=C4CC(O)CCC4(C)C3CCC21C (stereo not drawn) [7-Dehydrocholesterol]	88.5% and 88.6%	96.5%	87.6%	87%	86.6%	93.9%	94.2%	94.7%
O=C(Nc1cccnc1)N1CCC(Cc2cccc(Oc3ccc(C(F)(F)F)cn3)c2)CC1	42% and 43.6%	44.4%	43.6%	35.1%	51.2%	28.9%	38.3%	27.1%
NCCc1c[nH]cn1 [Histamine]	96.1% and 97.6%	91.1%	84%	93%	56%	63.6%	81.6%	82.4%
CN(C)c1ccc(-c2nc3ncc(Cl)c(N4CCN(CC(=O)Nc5nccs5)CC4)c3[nH]2)cc1	95.8% and 101%	95.2%	96.9%	109%	78.9%	87.5%	92.4%	95.1%
O=C(O)c1ccc2c(c1)nc(Nc1cccc(Cl)c1)c1ccncc12 [cx-4945 (Silmitasertib)]	49.9% and 60.1%	63.7%	49.7%	47.3%	26.9%	34%	5.84%	22.2%
Cc1ccc(-c2c(-c3nn(C)c4ncnc(N5CC[C@H](N6CCCCC6)C5)c34)cnn2C)cc1	92.8% and 98%	105%	96.5%	98.5%	95.1%	101%	103%	102%
CCCCCC1=C(C)CCC1=O [Dihydrojasmone]	105%	108%	101%	106%	107%	105%	106%	115%
O=C(Nc1ccc2c(O)cc(S(=O)(=O)O)cc2c1)Nc1ccc2c(O)cc(S(=O)(=O)O)cc2c1 [AMI-1, free acid]	105% and 92.6%	109%	100%	110%	103%	108%	109%	112%
CC[C@@H](C)Nc1cc(C(=O)N[C@H]2C[C@H]3CC[C@@H](C2)N3c2ccc(C(=O)C3CC3)cn2)c(C)cc1C(N)=O	19.1% and 26.9%	23%	32.8%	28.5%	2%	2.43%	14.2%	21%
COc1ccc(C[C@H](N)C(=O)N[C@H]2[C@@H](O)[C@H](n3cnc4c(N(C)C)ncnc43)O[C@@H]2CO)cc1 [Puromycin 2HCl]	1.95% and 1.45%	1.55%	1.69%	0.77%	0.25%	0.31%	0.26%	0.49%
Cc1c(CN2CCN(C(=O)[C@H](C)O)CC2)sc2c(N3CCOCC3)nc(-c3cnc(N)nc3)nc12 [Apitolisib (GDC-0980, RG7422)]	43.1% and 43.8%	38.9%	39.7%	33.8%	21.7%	21.6%	5.46%	14.5%
C=C1C(=O)O[C@@H]2C[C@@]3(C)CCCC(=C)[C@@H]3C[C@H]12 [Isoalantolactone]	27.5% and 44.2%	40.2%	23%	25.4%	12%	16.1%	1.8%	6.98%
O=[N+]([O-])c1ccc(Nc2ccccc2-c2ccccc2)c2nonc12	104% and 97.4%	95.7%	96.7%	109%	94.2%	95.2%	103%	107%
COCCCOc1cc(C[C@@H](C[C@H](N)[C@@H](O)C[C@H](C(=O)NCC(C)(C)C(N)=O)C(C)C)C(C)C)ccc1OC [Aliskiren Hemifumarate]	104% and 99.9%	95.5%	92.3%	101%	91.8%	98.7%	92.5%	106%
Cc1c(C(=O)NN2CCCCC2)nn(-c2ccc(Cl)cc2Cl)c1-c1ccc(Cl)cc1	81.6% and 88%	74.5%	93.7%	93%	88.5%	87%	91.8%	90.9%
